# Measured values: publication PMC7862700, “An all-to-all approach to the identification of sequence-specific readers for epigenetic DNA modifications on cytosine”
# Tests used:
# Experiment in all cases: DAPPL (digital affinity profiling via proximity ligation, sequencing); 10 mM Tris-HCl pH 7.5, 50 mM NaCl, 1 mM DTT, 4% glycerol, room temperature, 30 min; GST-TFs on glutathione beads, 16-mer random dsDNA library, 0.1% formaldehyde crosslink after washing; high values mean tight binding
# [1] = target: T1, FLI1 (Homo sapiens, UniProt Q01543 1-452); settings: protein: recombinant; tags: N-terminal GST; dsDNA, one strand shown
# T1 sequence: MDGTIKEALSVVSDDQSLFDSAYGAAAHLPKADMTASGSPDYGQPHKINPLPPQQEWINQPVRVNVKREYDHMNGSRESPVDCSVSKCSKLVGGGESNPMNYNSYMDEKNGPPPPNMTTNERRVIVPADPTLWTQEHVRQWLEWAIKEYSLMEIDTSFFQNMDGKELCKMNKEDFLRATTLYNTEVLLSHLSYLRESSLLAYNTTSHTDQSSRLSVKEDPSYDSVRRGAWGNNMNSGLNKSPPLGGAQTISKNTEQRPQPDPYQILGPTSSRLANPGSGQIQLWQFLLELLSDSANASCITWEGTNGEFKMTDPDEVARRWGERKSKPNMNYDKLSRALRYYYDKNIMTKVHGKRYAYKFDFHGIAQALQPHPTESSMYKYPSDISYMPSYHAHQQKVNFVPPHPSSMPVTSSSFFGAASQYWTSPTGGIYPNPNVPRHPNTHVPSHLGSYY
# Outline: (§1)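 A tag-only sample was pooled with DNA-barcoded human transcription factors that had been expressed in yeast as GST fusions and captured on glutathione beads. The pools were incubated for 30 min at room temperature with 200 nmole of a random double-stranded 16-mer DNA library in Tris/NaCl/DTT/glycerol buffer, then washed, crosslinked with 0.1% formaldehyde, proximity-ligated (BsaI/T4 ligase, 1 h, 37 °C), PCR-amplified and sequenced on an Illumina NextSeq500. Binding signal is each hexamer's read frequency for a factor divided by its frequency for the tag-only sample.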
# [2] = target: T2, ELK1 (Homo sapiens, UniProt P19419 1-428); settings: protein: recombinant; tags: N-terminal GST; dsDNA, one strand shown
# T2 sequence: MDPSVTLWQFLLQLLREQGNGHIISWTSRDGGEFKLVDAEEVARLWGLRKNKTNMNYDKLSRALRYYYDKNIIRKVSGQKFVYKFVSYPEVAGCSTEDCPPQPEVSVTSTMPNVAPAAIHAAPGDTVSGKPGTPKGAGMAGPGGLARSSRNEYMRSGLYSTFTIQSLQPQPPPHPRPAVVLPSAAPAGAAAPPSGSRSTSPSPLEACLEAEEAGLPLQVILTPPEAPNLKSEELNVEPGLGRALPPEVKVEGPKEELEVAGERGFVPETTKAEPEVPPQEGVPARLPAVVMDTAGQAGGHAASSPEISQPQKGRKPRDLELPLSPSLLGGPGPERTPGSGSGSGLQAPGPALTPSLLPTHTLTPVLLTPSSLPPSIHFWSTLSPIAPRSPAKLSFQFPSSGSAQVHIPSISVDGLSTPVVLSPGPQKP
# Outline: as §1
# [3] = target: T3, GABPA (Homo sapiens, UniProt Q06546 1-454); settings: protein: recombinant; tags: N-terminal GST; dsDNA, one strand shown
# T3 sequence: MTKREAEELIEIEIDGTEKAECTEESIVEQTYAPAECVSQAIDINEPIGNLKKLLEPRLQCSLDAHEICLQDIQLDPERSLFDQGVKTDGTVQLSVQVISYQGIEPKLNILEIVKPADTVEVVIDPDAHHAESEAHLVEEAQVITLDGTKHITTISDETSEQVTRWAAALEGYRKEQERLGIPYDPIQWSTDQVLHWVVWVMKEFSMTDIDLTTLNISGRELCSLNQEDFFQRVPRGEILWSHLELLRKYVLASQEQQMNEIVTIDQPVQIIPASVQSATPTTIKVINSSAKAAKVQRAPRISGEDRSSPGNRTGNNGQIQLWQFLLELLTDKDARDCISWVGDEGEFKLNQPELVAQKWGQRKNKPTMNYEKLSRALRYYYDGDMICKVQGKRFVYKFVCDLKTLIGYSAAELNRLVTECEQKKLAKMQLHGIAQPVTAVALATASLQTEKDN
# Outline: as §1
# [4] = target: T4, ERG (Homo sapiens, UniProt P11308 1-479); settings: protein: recombinant; tags: N-terminal GST; dsDNA, one strand shown
# T4 sequence: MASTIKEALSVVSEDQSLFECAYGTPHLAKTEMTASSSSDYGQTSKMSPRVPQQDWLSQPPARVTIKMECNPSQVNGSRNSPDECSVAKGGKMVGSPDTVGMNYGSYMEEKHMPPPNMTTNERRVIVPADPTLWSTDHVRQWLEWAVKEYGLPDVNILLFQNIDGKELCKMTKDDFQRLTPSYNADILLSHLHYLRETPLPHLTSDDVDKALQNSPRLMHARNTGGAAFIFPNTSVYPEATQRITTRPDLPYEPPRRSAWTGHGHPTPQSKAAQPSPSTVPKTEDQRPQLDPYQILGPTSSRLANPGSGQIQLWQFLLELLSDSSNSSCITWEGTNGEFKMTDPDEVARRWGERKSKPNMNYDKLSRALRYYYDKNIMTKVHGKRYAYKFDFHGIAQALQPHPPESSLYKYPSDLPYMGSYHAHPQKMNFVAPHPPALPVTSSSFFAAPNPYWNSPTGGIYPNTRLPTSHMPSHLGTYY
# Outline: as §1
# [5] = target: ELF1 (Homo sapiens, UniProt P32519 1-619); settings: protein: recombinant; tags: N-terminal GST; dsDNA, one strand shown
# Outline: as §1
# [6] = target: T5, EHF (Homo sapiens, UniProt Q9NZC4 1-300); settings: protein: recombinant; tags: N-terminal GST; dsDNA, one strand shown
# T5 sequence: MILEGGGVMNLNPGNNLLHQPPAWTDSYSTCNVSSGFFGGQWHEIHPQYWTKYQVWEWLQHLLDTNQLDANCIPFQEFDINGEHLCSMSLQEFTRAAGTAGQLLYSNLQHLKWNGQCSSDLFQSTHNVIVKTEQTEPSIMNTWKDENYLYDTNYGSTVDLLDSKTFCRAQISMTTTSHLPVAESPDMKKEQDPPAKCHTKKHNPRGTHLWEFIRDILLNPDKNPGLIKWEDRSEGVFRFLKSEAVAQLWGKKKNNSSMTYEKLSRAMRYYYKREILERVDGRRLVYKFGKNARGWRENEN
# Outline: as §1
# [7] = target: SPI1 (Homo sapiens, UniProt P17947 1-270); settings: protein: recombinant; tags: N-terminal GST; dsDNA, one strand shown
# Outline: as §1
# [8] = target: SPIB (Homo sapiens, UniProt Q01892 1-262); settings: protein: recombinant; tags: N-terminal GST; dsDNA, one strand shown
# Outline: as §1
# [9] = target: T6, ELK3 (Homo sapiens, UniProt P41970 1-407); settings: protein: recombinant; tags: N-terminal GST; dsDNA, one strand shown
# T6 sequence: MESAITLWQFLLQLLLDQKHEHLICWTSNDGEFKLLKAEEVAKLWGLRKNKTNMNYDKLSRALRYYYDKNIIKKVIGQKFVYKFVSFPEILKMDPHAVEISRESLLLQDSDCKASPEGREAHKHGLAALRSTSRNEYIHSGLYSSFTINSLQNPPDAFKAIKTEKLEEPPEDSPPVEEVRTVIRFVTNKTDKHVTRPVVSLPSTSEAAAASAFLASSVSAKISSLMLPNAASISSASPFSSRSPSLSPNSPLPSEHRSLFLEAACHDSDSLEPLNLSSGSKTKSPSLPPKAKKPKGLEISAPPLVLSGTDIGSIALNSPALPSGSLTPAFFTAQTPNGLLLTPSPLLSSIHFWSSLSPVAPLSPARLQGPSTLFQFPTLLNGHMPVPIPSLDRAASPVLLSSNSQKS
# Outline: as §1
# [10] = target: T7, FEV (Homo sapiens, UniProt Q99581 1-238); settings: protein: recombinant; tags: N-terminal GST; dsDNA, one strand shown
# T7 sequence: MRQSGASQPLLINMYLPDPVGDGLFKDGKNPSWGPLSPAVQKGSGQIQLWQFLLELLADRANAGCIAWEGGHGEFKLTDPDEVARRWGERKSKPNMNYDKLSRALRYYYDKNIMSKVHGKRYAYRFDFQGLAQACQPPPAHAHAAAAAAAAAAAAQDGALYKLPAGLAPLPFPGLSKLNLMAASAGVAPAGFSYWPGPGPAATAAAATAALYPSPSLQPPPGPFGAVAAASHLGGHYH
# Outline: as §1
# [11] = target: ETV5 (Homo sapiens, UniProt P41161 1-510); settings: protein: recombinant; tags: N-terminal GST; dsDNA, one strand shown
# Outline: as §1
# [12] = target: HSF1 (Homo sapiens, UniProt Q00613 1-529); settings: protein: recombinant; tags: N-terminal GST; chain copies: 3; dsDNA, one strand shown
# Outline: as §1
# [13] = target: ELF4 (Homo sapiens, UniProt Q99607 1-663); settings: protein: recombinant; tags: N-terminal GST; dsDNA, one strand shown
# Outline: as §1
# [14] = target: T8, ELK4 (Homo sapiens, UniProt P28324-2 1-405); settings: protein: recombinant; tags: N-terminal GST; dsDNA, one strand shown
# T8 sequence: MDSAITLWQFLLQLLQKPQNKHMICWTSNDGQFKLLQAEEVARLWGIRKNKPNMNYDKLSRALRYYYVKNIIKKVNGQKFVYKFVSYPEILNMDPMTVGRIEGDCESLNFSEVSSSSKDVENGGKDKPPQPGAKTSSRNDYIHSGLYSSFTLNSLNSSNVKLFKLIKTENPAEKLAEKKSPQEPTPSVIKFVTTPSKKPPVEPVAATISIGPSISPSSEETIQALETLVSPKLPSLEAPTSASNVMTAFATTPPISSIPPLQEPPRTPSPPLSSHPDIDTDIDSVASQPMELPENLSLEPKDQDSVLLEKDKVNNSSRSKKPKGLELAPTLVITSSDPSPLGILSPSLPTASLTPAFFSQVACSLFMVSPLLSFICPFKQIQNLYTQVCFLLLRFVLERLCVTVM
# Outline: as §1
# [15] = target: T9, ELF3 (Homo sapiens, UniProt P78545 1-371); settings: protein: recombinant; tags: N-terminal GST; dsDNA, one strand shown
# T9 sequence: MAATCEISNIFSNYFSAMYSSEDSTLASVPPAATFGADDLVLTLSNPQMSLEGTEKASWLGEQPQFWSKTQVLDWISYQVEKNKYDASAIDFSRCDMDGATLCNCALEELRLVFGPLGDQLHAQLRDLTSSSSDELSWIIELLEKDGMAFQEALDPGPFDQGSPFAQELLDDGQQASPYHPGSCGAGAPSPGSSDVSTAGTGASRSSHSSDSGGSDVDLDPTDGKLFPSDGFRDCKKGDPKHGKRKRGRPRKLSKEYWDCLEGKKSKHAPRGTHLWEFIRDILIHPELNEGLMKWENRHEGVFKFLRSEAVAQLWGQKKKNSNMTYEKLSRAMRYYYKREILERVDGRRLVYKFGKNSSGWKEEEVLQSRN
# Outline: as §1
# [16] = target: CRX (Homo sapiens, UniProt O43186 1-299); settings: protein: recombinant; tags: N-terminal GST; dsDNA, one strand shown
# Outline: as §1
# [17] = target: ETV1 (Homo sapiens, UniProt P50549 1-477); settings: protein: recombinant; tags: N-terminal GST; dsDNA, one strand shown
# Outline: as §1
# HSF1, sequence (Q00613 whole entry): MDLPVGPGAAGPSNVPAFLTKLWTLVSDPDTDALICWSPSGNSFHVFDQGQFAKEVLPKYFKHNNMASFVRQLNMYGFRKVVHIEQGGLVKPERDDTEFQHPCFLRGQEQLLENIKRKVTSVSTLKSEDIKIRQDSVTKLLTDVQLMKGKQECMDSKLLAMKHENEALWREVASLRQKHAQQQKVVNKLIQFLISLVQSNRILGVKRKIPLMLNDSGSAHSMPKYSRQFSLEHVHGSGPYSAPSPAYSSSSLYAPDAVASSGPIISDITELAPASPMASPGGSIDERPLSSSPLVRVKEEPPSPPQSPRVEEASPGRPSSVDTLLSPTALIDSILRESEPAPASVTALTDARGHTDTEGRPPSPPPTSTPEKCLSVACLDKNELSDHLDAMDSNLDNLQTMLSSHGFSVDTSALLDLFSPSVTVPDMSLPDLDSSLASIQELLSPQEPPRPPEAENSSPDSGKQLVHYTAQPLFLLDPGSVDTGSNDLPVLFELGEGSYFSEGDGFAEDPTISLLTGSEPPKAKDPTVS
# ELF1, sequence (P32519 whole entry): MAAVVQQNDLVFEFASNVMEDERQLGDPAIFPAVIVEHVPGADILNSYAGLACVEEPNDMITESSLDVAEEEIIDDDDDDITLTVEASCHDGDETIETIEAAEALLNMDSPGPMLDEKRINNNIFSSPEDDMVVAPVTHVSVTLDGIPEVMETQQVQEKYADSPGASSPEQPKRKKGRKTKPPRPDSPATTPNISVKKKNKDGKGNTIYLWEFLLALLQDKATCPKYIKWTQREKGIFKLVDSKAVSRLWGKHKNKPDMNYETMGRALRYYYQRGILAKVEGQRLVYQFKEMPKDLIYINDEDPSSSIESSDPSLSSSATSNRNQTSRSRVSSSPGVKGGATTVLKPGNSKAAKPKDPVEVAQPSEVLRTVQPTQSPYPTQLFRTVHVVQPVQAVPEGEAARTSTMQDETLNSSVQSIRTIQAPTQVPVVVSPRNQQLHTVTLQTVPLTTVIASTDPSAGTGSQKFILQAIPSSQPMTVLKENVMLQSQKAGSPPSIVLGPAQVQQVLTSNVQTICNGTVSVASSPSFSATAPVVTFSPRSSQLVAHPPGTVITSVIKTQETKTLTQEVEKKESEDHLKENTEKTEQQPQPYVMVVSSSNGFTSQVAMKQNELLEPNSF
# ELF4, sequence (Q99607 whole entry): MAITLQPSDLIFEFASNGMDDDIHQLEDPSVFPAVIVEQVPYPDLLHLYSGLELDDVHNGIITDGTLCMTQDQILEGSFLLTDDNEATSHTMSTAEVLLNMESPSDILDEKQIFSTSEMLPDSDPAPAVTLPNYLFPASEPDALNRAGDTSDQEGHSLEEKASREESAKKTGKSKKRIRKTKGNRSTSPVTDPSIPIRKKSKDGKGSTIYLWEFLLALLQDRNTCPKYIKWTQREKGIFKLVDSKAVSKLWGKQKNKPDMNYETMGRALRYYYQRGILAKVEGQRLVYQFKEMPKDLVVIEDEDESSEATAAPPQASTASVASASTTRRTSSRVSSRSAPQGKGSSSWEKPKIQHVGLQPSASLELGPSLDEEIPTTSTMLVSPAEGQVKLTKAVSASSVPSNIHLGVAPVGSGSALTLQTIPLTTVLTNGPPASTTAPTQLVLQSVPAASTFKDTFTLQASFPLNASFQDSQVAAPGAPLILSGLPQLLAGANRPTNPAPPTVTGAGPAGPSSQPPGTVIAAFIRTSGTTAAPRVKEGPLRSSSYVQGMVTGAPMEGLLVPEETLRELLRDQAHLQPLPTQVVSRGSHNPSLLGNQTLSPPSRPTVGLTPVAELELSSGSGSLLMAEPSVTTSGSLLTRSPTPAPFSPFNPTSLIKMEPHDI
# ETV1, sequence (P50549 whole entry): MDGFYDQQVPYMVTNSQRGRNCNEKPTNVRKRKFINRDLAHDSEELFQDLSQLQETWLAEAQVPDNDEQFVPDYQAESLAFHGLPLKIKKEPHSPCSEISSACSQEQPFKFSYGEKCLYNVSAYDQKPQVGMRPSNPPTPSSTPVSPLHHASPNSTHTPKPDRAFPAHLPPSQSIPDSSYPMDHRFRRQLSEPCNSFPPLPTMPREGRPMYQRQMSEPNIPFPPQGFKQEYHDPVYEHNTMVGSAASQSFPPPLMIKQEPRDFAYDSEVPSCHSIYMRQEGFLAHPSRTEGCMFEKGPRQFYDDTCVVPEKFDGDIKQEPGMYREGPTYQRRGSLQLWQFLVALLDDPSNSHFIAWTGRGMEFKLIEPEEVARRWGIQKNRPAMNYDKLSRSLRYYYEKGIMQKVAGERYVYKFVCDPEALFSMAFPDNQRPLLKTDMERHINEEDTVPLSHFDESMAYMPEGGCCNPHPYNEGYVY
# ETV5, sequence (P41161 whole entry): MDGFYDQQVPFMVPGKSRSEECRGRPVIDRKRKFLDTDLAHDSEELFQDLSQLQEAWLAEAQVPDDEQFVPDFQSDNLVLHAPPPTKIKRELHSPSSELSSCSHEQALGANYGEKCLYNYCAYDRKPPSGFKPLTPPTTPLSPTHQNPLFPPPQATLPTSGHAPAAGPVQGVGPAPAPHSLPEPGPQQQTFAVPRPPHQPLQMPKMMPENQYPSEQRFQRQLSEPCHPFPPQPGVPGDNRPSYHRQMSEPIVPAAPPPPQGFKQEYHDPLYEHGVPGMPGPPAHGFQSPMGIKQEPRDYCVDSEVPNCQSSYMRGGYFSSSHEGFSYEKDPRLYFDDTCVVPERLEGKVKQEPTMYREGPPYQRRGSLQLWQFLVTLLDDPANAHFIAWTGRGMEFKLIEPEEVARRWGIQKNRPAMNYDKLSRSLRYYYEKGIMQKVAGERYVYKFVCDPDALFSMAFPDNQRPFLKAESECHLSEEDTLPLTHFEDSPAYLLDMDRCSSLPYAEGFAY
# SPIB, sequence (Q01892 whole entry): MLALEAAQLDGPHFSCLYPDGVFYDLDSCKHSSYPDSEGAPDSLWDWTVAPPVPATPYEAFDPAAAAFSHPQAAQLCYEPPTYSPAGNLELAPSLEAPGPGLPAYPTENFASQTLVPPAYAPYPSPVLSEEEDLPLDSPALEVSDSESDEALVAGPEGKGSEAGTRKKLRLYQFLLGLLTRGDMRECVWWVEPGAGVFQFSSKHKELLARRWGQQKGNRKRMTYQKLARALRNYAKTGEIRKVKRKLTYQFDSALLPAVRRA
# CRX, sequence (O43186 whole entry): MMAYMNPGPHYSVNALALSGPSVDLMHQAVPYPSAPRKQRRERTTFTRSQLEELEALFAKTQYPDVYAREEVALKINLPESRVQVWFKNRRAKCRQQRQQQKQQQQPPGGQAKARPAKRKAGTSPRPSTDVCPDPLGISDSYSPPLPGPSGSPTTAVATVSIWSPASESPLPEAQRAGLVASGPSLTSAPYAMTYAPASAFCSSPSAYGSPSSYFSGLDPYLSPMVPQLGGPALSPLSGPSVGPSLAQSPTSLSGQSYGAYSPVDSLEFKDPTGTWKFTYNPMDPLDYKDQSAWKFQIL
sequence,measurement,setting,value
TACACG,binding signal,[1],"1.13 fold enrichment (6-mer frequency, TF over GST control)"
same,binding signal,[2],"1.11 fold enrichment (6-mer frequency, TF over GST control)"
same,binding signal,[3],"1.19 fold enrichment (6-mer frequency, TF over GST control)"
same,binding signal,[4],"1.1 fold enrichment (6-mer frequency, TF over GST control)"
same,binding signal,[5],"1.16 fold enrichment (6-mer frequency, TF over GST control)"
same,binding signal,[6],"1.1 fold enrichment (6-mer frequency, TF over GST control)"
same,binding signal,[7],"1.07 fold enrichment (6-mer frequency, TF over GST control)"
same,binding signal,[8],"1.16 fold enrichment (6-mer frequency, TF over GST control)"
same,binding signal,[9],"1.19 fold enrichment (6-mer frequency, TF over GST control)"
same,binding signal,[10],"1.12 fold enrichment (6-mer frequency, TF over GST control)"
same,binding signal,[11],"1.22 fold enrichment (6-mer frequency, TF over GST control)"
same,binding signal,[12],"1.04 fold enrichment (6-mer frequency, TF over GST control)"
same,binding signal,[13],"1.14 fold enrichment (6-mer frequency, TF over GST control)"
same,binding signal,[14],"1.21 fold enrichment (6-mer frequency, TF over GST control)"
same,binding signal,[15],"1.15 fold enrichment (6-mer frequency, TF over GST control)"
same,binding signal,[16],"1.1 fold enrichment (6-mer frequency, TF over GST control)"
same,binding signal,[17],"1.16 fold enrichment (6-mer frequency, TF over GST control)"
